Assay outcomes as filed in PubChem BioAssay.
POLI inh: DNA polymerase iota (human) inhibition | Q9UNA4 | Pol iota fluorescent replication assay, 10 min | Potency, µM (doses to about 115 µM), actives largely listed as inhibitors | actives 1% (n = 390,000)
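Fluorescent replication assay read twice, at 0 min and 10 min after adding 50 nM (final) substrate. Enzyme (10 nM) and compounds were first incubated 15 min at room temperature; enzyme-free buffer wells were negative controls.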
Pol beta inh: inhibitors of human DNA polymerase beta | P06746 | Pol beta primer extension/strand displacement, fluorescence kinetic | Potency, µM (titrated, usually from 114 µM), usual class: inhibitors | actives 1.3% (n = 340,000) | AID 485314
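Human Pol beta at 10 nM; strand-displacement substrate 50 nM final. Compound exposure 15 min at room temperature before start, reaction 10 min at room temperature.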
Pol kappa inh: blocks human DNA polymerase kappa activity | Potency, µM (highest dose often 107 µM), hits mostly inhibitors | purified Pol kappa, fluorescent DNA synthesis assay, 10 min | actives 0.53% (n = 400,000) | AID 588579
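Activity was followed as the change in fluorescence between reads at 0 and 10 min after starting the reaction with 50 nM substrate. Beforehand, 10 nM polymerase had been preincubated with compound for 15 min at room temperature.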
FEN1 inh: human FEN1 inhibition; P39748; Recombinant FEN1 flap cleavage, fluorescence, 15 min; Potency, µM (doses to about 114 µM), actives largely listed as inhibitors; actives 0.35% (n = 390,000); note: nearly all actives have a fitted effect of over 65% in size
Target sequence (P39748 whole entry, looked up): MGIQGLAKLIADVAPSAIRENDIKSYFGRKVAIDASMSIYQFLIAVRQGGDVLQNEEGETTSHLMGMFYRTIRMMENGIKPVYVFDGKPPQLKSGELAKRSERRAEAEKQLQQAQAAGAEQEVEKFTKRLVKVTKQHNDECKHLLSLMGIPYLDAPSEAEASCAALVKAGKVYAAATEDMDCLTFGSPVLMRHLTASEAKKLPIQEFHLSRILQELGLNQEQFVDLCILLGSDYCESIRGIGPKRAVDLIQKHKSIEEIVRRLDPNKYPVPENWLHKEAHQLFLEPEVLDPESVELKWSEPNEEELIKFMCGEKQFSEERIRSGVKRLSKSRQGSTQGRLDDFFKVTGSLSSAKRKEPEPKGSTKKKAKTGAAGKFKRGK
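Nuclease activity of 10 nM FEN1 was measured after 15 min of room-temperature exposure to titrated compounds, by adding 50 nM flap substrate and reading plates at 0 and 15 min.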
Pol eta inh: DNA polymerase eta (human) inhibition; recombinant Pol eta, fluorescent DNA replication assay; Potency, µM (titrated, usually from 114 µM), actives largely listed as inhibitors; actives 1.2% (n = 390,000)
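Fluorescent replication assay: 50 nM final substrate added after a 15 min room-temperature compound preincubation with 10 nM enzyme. Signal taken at 0 min and again at 10 min.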
PI5P4Ka inh: blocks human PI5P4K alpha kinase activity; AID 652105; actives 1.2% (n = 330,000); max response, %; P48426; PI5P4Kalpha enzyme, ADP-Glo luminescence, 60 min; stronger effect = lower value; active = max response of -50% or lower; inconclusive = between -30% and -50%; inactive = -30% or higher; note: value at the top dose of about 77 µM
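ADP-Glo luminescence end-point after a 60 min room-temperature kinase reaction. PI5P4Kalpha and substrate in HEPES pH 7.4 buffer with EGTA, 0.1% CHAPS and 5% DMSO; ATP at 5 microM final.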
Of the large screens only hits and unclear results are named; the others gave an inactive call. Rows were chosen to be rich in hits. Some 2.8% of all compounds tested hit in one or more screens of this group. Unless noted, calls come from the whole dose curve; as a rule, active = well fitted curve in the direction sought with a large enough effect; inconclusive = small, poorly fitted or top-dose-only effect, or another doubt; inactive = no such curve, though single readings can be large; an effect the other way counts as inactive or inconclusive.

Cc1ccc(N=C2NC(=O)/C(=C/c3cccn3C)S2)cc1	POLI inh inconclusive
CCCC12CN3CC(C)(CN(C1)C3c1ccc(CC)cc1)C2=O (stereo unspecified)	none (no result: PI5P4Ka inh)
CSc1nsc(SCC(=O)Nc2ccc(C(=O)O)cc2)n1	PI5P4Ka inh -51
CN1CCc2cc3c(c4c2[C@H]1[C@H](O)c1ccccc1-4)OCO3	POLI inh inconclusive, Pol beta inh 44.7µM, Pol kappa inh inconclusive, FEN1 inh 39.8µM
O=C(O)c1ccc2c(c1)S(=O)(=O)c1cc(N3CCN(c4ncccn4)CC3)ccc1C2=O	PI5P4Ka inh -56.9 (no result: POLI inh, Pol beta inh, Pol kappa inh, FEN1 inh)
CCN(C(=O)CO/N=C/c1ccc(OC)cc1OC)c1c(N)n(Cc2ccccc2)c(=O)[nH]c1=O	none (no result: Pol beta inh)
Cc1ccc2nc(/C(C#N)=C/c3ccccc3C(=O)O)[nH]c2c1	none
COc1ccc(N2CCc3c(C)nc4c(OC)cc(OC)cc4c32)c(OC)c1	none (no result: PI5P4Ka inh)
Cc1c(NC(=O)c2ccc3c(c2)C(=O)N(Cc2ccco2)C3=O)cccc1C(=O)O	POLI inh inconclusive, Pol beta inh inconclusive, Pol kappa inh inconclusive, Pol eta inh 32µM
CC(CCc1ccccc1)NC(=O)Cn1ncc2c3ccccc3n(Cc3cccc(Cl)c3)c2c1=O (stereo unspecified)	POLI inh inconclusive, Pol beta inh 18µM, Pol eta inh inconclusive (no result: PI5P4Ka inh)
O=[N+]([O-])c1c(Nc2cccc(O)c2)cc(Cl)c2nonc12	POLI inh 13µM, FEN1 inh 50µM, Pol eta inh 25µM
O=C(O)c1cccc(NC(=S)N/N=C/c2ccccc2OCc2ccc(Br)cc2)c1	POLI inh inconclusive, Pol beta inh inconclusive, Pol eta inh inconclusive, PI5P4Ka inh -65
CCOc1ccccc1N1CCN(C(=O)c2cc(-c3cccnc3)nc3c(Cl)cccc23)CC1	none
CC(=O)c1c(C)[nH]c(C(=O)OC(C)C(=O)Nc2ccc(C)c(S(=O)(=O)N3CCOCC3)c2)c1C (stereo unspecified)	none (no result: Pol beta inh)
CN(C)S(=O)(=O)c1cccc(NC(=O)C2Cc3ccccc3CN2C(=O)c2ccco2)c1 (stereo unspecified)	POLI inh 35µM, Pol beta inh inconclusive, Pol eta inh inconclusive, PI5P4Ka inh inconclusive
Cc1ccc(NC(=O)C2Cc3ccccc3CN2C(=O)c2ccco2)cc1S(=O)(=O)N(C)C (stereo unspecified)	POLI inh inconclusive, Pol beta inh inconclusive
C/C(=N\NC(=O)c1ccc(-c2ccccc2)cc1)C1C(=O)c2ccccc2C1=O	POLI inh inconclusive, Pol eta inh 32µM
O=C(O)c1cc(-n2cccc2)ccc1N1CCOCC1	Pol kappa inh inconclusive, Pol eta inh 50µM
COc1cc(C(=O)NC2CCN(C)CC2)ccc1Nc1ncc2c(n1)N(CCc1ccccc1)CCC(=O)N2C	FEN1 inh 50µM (no result: Pol beta inh)
O=C(Cn1cc(S(=O)(=O)N2CCCC2)c(S(=O)(=O)N2CCCC2)c1)Nc1ccc(F)cc1	none (no result: PI5P4Ka inh)
CC1(C)CC(=O)C2=C(C1)Nc1ccccc1NC2c1ccc(F)cc1 (stereo unspecified)	none
O=C(COC(=O)CNC(=O)c1ccc(Cl)cc1)Nc1cccc(S(=O)(=O)N2CCCC2)c1	none
CC1=NN(c2ccccc2)C(=O)C1=Cc1ccccc1	none (no result: POLI inh, Pol beta inh, Pol kappa inh, FEN1 inh)
COc1cc(C=O)ccc1OCCOCCOc1c(C)cc(Cl)cc1Cl	Pol beta inh 10µM
CCOc1ccc(Cn2nnc(C(=O)NCCc3ccccc3)c2N)cc1	none
CC(C)c1ccc(OCC(=O)Nc2ccc(S(=O)(=O)Nc3ncccn3)cc2)cc1	none (no result: PI5P4Ka inh)
CCOc1ccc(C(=O)/C=C/c2ccc(OC)c(OC)c2)cc1	Pol eta inh inconclusive
CCCCCCn1cnc2c(c1=O)c1nc3ccccc3nc1n2/N=C/c1ccco1	POLI inh inconclusive, Pol beta inh 44.7µM, Pol eta inh inconclusive
O=C(COC(=O)c1ccc([N+](=O)[O-])s1)NCc1ccccc1	POLI inh inconclusive, Pol beta inh 13µM, FEN1 inh inconclusive, Pol eta inh inconclusive
